In PubChem BioAssay (NCI):
The panel holds about 83,000 compounds, 20% with a hit somewhere; the sample as a whole holds those more often.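 Interpretation: 100, growth as untreated; towards 0, rising growth inhibition; 0, no net growth; 0 to -100, cell death. Compounds scoring below 10 were considered active.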 Unmarked numbers belong to inactive results. Activity calls are given as the source filed them.

Key:
Experiment in all cases: NCI-60 one-dose screen, 48 h (100 = growth as untreated, 0 = no growth, -100 = all killed)
NCI-H226 lung = test system: NCI-H226 lung
NCI-H322M lung = test system: NCI-H322M lung
HOP-62 NSCLC = test system: HOP-62 NSCLC
NCI-H460 lung = test system: NCI-H460 lung
HOP-92 NSCLC = test system: HOP-92 NSCLC
NCI-H522 lung = test system: NCI-H522 lung
A549/ATCC NSCLC = conditions: 10 µM unless noted
786-0 renal = test system: 786-0 renal
COLO 205 colon = test system: COLO 205 colon
DU-145 prostate = test system: DU-145 prostate
K-562 leukemia = conditions: 10 µM unless noted
MALME-3M melanoma = test system: MALME-3M melanoma
MDA-MB-231 breast = test system: MDA-MB-231 breast
RXF 393 renal = test system: RXF 393 renal
SF-268 CNS = test system: SF-268 CNS
SF-295 CNS = test system: SF-295 CNS
SF-539 CNS = test system: SF-539 CNS
UACC-257 melanoma = test system: UACC-257 melanoma
M14 melanoma = test system: M14 melanoma

O=C(Nc1ccc(-c2ccc3c(c2)NC(=O)/C3=C\c2ccc[nH]2)cc1)Nc1cccc(Cl)c1
growth (NCI-H226 lung; 10 µM unless noted): 2.01% (active)
growth (NCI-H322M lung; 10 µM unless noted): 14.1%
growth (HOP-62 NSCLC; 10 µM unless noted): -29.6% (active)
growth (NCI-H460 lung; 10 µM unless noted): 1.16% (active)
growth (HOP-92 NSCLC; 10 µM unless noted): 41.5%
growth (NCI-H522 lung; 10 µM unless noted): -51.7% (active)
growth (A549/ATCC NSCLC): -3.34% (active)
growth (786-0 renal; 10 µM unless noted): -41.6% (active)
growth (COLO 205 colon; 10 µM unless noted): -58.6% (active)
growth (DU-145 prostate; 10 µM unless noted): 24.6%
growth (K-562 leukemia): 7.56% (active)
growth (MALME-3M melanoma; 10 µM unless noted): 7.96% (active)
growth (MDA-MB-231 breast; 10 µM unless noted): -23.1% (active)
growth (RXF 393 renal; 10 µM unless noted): -53.6% (active)
growth (SF-268 CNS; 10 µM unless noted): 32%
growth (SF-295 CNS; 10 µM unless noted): -31% (active)
growth (SF-539 CNS; 10 µM unless noted): -79.8% (active)
growth (UACC-257 melanoma; 10 µM unless noted): 22.3%
growth (M14 melanoma; 10 µM unless noted): 9.34% (active)

CCOC(=O)/C(F)=C/C1CC1CCc1ccc(OCC)cc1 (stereo not drawn)
growth (NCI-H226 lung; 10 µM unless noted): 86.8%
growth (NCI-H322M lung; 10 µM unless noted): 82.5%
growth (HOP-62 NSCLC; 10 µM unless noted): 124%
growth (NCI-H460 lung; 10 µM unless noted): 59.2%
growth (HOP-92 NSCLC; 10 µM unless noted): 91.7%
growth (A549/ATCC NSCLC): 50.5%
growth (786-0 renal; 10 µM unless noted): 105%
growth (COLO 205 colon; 10 µM unless noted): 41.8%
growth (DU-145 prostate; 10 µM unless noted): 50.5%
growth (K-562 leukemia): 98.3%
growth (MALME-3M melanoma; 10 µM unless noted): 89.9%
growth (MDA-MB-231 breast; 10 µM unless noted): 97.4%
growth (RXF 393 renal; 10 µM unless noted): 96.2%
growth (SF-268 CNS; 10 µM unless noted): 90.5%
growth (SF-295 CNS; 10 µM unless noted): 91.1%
growth (SF-539 CNS; 10 µM unless noted): 93%
growth (UACC-257 melanoma; 10 µM unless noted): 105%
growth (M14 melanoma; 10 µM unless noted): 105%

N/C(=N\c1nc2ccc([N+](=O)[O-])cc2s1)NC(=O)Nc1ccccc1Cl
growth (NCI-H226 lung; 10 µM unless noted): 23.7%
growth (NCI-H322M lung; 10 µM unless noted): 61.7%
growth (HOP-62 NSCLC; 10 µM unless noted): 51.3%
growth (NCI-H460 lung; 10 µM unless noted): 11.3%
growth (HOP-92 NSCLC; 10 µM unless noted): 17.2%
growth (NCI-H522 lung; 10 µM unless noted): 5.69% (active)
growth (A549/ATCC NSCLC): 9.92% (active)
growth (786-0 renal; 10 µM unless noted): -32% (active)
growth (COLO 205 colon; 10 µM unless noted): 49.3%
growth (DU-145 prostate; 10 µM unless noted): 45.5%
growth (K-562 leukemia): 13%
growth (MALME-3M melanoma; 10 µM unless noted): -17.1% (active)
growth (MDA-MB-231 breast; 10 µM unless noted): 15%
growth (RXF 393 renal; 10 µM unless noted): 25%
growth (SF-268 CNS; 10 µM unless noted): 56.1%
growth (SF-295 CNS; 10 µM unless noted): 58.5%
growth (SF-539 CNS; 10 µM unless noted): 11.1%
growth (UACC-257 melanoma; 10 µM unless noted): 89.6%
growth (M14 melanoma; 10 µM unless noted): 62.8%

CC/C(=C(\c1ccc(O)cc1)c1ccc(OCCN(C)C(=O)CCOCCNC(=O)c2ccc3c(c2)CN([C@@H]2CCC(=O)NC2=O)C3=O)cc1)c1ccccc1
growth (NCI-H226 lung; 1 µM): 87.2%
growth (NCI-H226 lung; 10 µM): 66.3%
growth (NCI-H322M lung; 1 µM): 101%
growth (NCI-H322M lung; 10 µM): 88.1%
growth (HOP-62 NSCLC; 1 µM): 95.1%
growth (HOP-62 NSCLC; 10 µM): 94.4%
growth (NCI-H460 lung; 1 µM): 115%
growth (NCI-H460 lung; 10 µM): 114%
growth (HOP-92 NSCLC; 1 µM): 37.9%
growth (HOP-92 NSCLC; 10 µM): 43.7%
growth (NCI-H522 lung; 1 µM): 92.6%
growth (NCI-H522 lung; 10 µM): 95.3%
growth (786-0 renal; 1 µM): 96.6%
growth (786-0 renal; 10 µM): 93.4%
growth (COLO 205 colon; 1 µM): 95.4%
growth (COLO 205 colon; 10 µM): 94.5%
growth (DU-145 prostate; 1 µM): 105%
growth (DU-145 prostate; 10 µM): 109%
growth (MALME-3M melanoma; 1 µM): 78.4%
growth (MALME-3M melanoma; 10 µM): 52.5%
growth (MDA-MB-231 breast; 1 µM): 33.7%
growth (MDA-MB-231 breast; 10 µM): 21.8%
growth (RXF 393 renal; 1 µM): 102%
growth (RXF 393 renal; 10 µM): 90%
growth (SF-268 CNS; 1 µM): 89.3%
growth (SF-268 CNS; 10 µM): 100%
growth (SF-295 CNS; 1 µM): 96.2%
growth (SF-295 CNS; 10 µM): 93.2%
growth (SF-539 CNS; 1 µM): 94.6%
growth (SF-539 CNS; 10 µM): 88.9%
growth (UACC-257 melanoma; 1 µM): 101%
growth (UACC-257 melanoma; 10 µM): 88.3%
growth (M14 melanoma; 1 µM): 90.5%
growth (M14 melanoma; 10 µM): 92.8%

NS(=O)(=O)c1ccc(Nc2nc(SCC(=O)c3ccc(F)cc3)nc3ccccc23)cc1
growth (NCI-H226 lung; 10 µM unless noted): 50.1%
growth (NCI-H322M lung; 10 µM unless noted): 58.7%
growth (HOP-62 NSCLC; 10 µM unless noted): 54.4%
growth (NCI-H460 lung; 10 µM unless noted): 36%
growth (HOP-92 NSCLC; 10 µM unless noted): 56.3%
growth (NCI-H522 lung; 10 µM unless noted): 42.1%
growth (A549/ATCC NSCLC): 53.8%
growth (786-0 renal; 10 µM unless noted): 68.9%
growth (COLO 205 colon; 10 µM unless noted): 77%
growth (DU-145 prostate; 10 µM unless noted): 52.9%
growth (K-562 leukemia): 24.1%
growth (MALME-3M melanoma; 10 µM unless noted): 31.7%
growth (MDA-MB-231 breast; 10 µM unless noted): 51.7%
growth (RXF 393 renal; 10 µM unless noted): 63.5%
growth (SF-268 CNS; 10 µM unless noted): 46.8%
growth (SF-295 CNS; 10 µM unless noted): 59.9%
growth (SF-539 CNS; 10 µM unless noted): 53.2%
growth (UACC-257 melanoma; 10 µM unless noted): 77.9%
growth (M14 melanoma; 10 µM unless noted): 56%

COc1ccc(-n2c(NC(=O)N3CCN(C)CC3)c(C#N)c3ccccc32)cc1
growth (NCI-H226 lung; 10 µM unless noted): 11.4%
growth (NCI-H322M lung; 10 µM unless noted): 90.2%
growth (HOP-62 NSCLC; 10 µM unless noted): 30.5%
growth (NCI-H460 lung; 10 µM unless noted): 30.7%
growth (HOP-92 NSCLC; 10 µM unless noted): 44%
growth (NCI-H522 lung; 10 µM unless noted): 61.1%
growth (A549/ATCC NSCLC): 45.3%
growth (786-0 renal; 10 µM unless noted): 44.2%
growth (COLO 205 colon; 10 µM unless noted): 65.5%
growth (DU-145 prostate; 10 µM unless noted): 41.2%
growth (K-562 leukemia): 58.6%
growth (MALME-3M melanoma; 10 µM unless noted): 38.5%
growth (MDA-MB-231 breast; 10 µM unless noted): 29.6%
growth (RXF 393 renal; 10 µM unless noted): -9.29% (active)
growth (SF-268 CNS; 10 µM unless noted): 29.1%
growth (SF-295 CNS; 10 µM unless noted): 47.1%
growth (SF-539 CNS; 10 µM unless noted): 14.3%
growth (UACC-257 melanoma; 10 µM unless noted): 60.3%
growth (M14 melanoma; 10 µM unless noted): 54.4%
